An excerpt weighted towards active compounds, which were near 4.8% of everything screened.
DAX1 inh-1 – DAX1 (NR0B1) inhibitors on StAR promoter, primary screen, cell-based, luminescence, SF-1 (NR5A1), full-length DAX-1 | inhibition, % at 6.8 µM | 1.1% of 370,000 active | HEK293T StAR-luciferase reporter, SF-1/DAX-1 repression relief;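 active = inhibition above the mean over all tested compounds plus 3 SD, cut at about 3.6% in these data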;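 also: 0% = DAX-1 cells with DMSO and 100% = cells lacking DAX-1 with DMSO; higher inhibition means more luminescence from relief of DAX-1 repression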
DAX1 inh-2 – DAX1 (NR0B1) inhibitors, primary screen, cell-based, HEK293, Gal4-DAX1, luciferase luminescence; Nuclear receptor subfamily 0 group B member 1 (Homo sapiens), P51843; HEK293 Gal4-DAX1 luciferase reporter; inhibition, % at 6.75 µM; 0.99% of 340,000 active;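 active = inhibition above the mean over all tested compounds plus 3 SD, cut at about 4.2% in these data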;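 also: 0% = DAX1-transfected cells with DMSO and 100% = empty-vector control cells with DMSO; inhibition shows as a rise in luminescence from relieved DAX1 repression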
ssDAF-12 act – S. stercoralis DAF-12 nuclear receptor activators, primary screen, cell-based, luminescence, HEK293, GRIP1 co-expression, lit1-tk-luc | HEK293 ssDAF-12/GRIP1 lit1-tk-luc reporter; % of 3 µM dafachronic acid response | 1% of 370,000 active | activation, % at 6.8 µM | Nuclear hormone receptor DAF-12 (Strongyloides stercoralis);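 active = activation above the mean over all tested compounds plus 3 SD, cut at about 0.9% in these data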;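 also: 0% = DMSO-only wells and 100% = 3 µM delta7-dafachronic acid wells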
hcDAF-12 act – H. contortus DAF-12 nuclear receptor activators, primary screen, cell-based, luminescence, HEK293, lit1-tk-luc reporter. activation, % at 6.8 µM. HEK293 hcDAF-12 lit1-tk-luc reporter; 0% DMSO, 100% Δ7-dafachronic acid. 1.4% of 370,000 active. AID 652067, 2013;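 active = activation above the mean of all tested compounds plus 3 SD, cut at about 5.5% in these data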;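 also: 100% = response to 3 µM Δ7-dafachronic acid high control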
hgDAF-12 ag – H. glycines DAF-12 receptor agonists, primary screen, cell-based, luminescence, HEK293, GAL4 fusion, UAS-luciferase; 1.8% of 370,000 active; HEK293 GAL4-hgDAF12 UAS-luciferase reporter, agonist luminescence; normalized to butyrate control; Nuclear hormone receptor DAF-12 (Heterodera glycines), GAL4 fusion; activation, % at 6.8 µM;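 active = activation above a cutoff set at the mean of all screened compounds plus 3 SD, cut at about 10% in these data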;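 also: 0% = DMSO wells and 100% = sodium butyrate wells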
NR1D1 modulator – modulators of Rev-erb alpha DNA binding, primary screen, biochemical, FITC-DNA, fluorescence polarization, uHTS; activity, % at 10 µM; AID 1259318, 2017; 0.79% of 370,000 active; Nuclear receptor subfamily 1 group D member 1 (Homo sapiens), P20393; Rev-erbα–FITC-DNA binding, 90 min;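 active = activity above about 14%, limit read from the data; passing the limit was not always enough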;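 also: 0% = DMSO wells with 35 nM protein and 100% = DMSO wells with 750 nM protein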
Target sequence (P20393 whole entry, looked up): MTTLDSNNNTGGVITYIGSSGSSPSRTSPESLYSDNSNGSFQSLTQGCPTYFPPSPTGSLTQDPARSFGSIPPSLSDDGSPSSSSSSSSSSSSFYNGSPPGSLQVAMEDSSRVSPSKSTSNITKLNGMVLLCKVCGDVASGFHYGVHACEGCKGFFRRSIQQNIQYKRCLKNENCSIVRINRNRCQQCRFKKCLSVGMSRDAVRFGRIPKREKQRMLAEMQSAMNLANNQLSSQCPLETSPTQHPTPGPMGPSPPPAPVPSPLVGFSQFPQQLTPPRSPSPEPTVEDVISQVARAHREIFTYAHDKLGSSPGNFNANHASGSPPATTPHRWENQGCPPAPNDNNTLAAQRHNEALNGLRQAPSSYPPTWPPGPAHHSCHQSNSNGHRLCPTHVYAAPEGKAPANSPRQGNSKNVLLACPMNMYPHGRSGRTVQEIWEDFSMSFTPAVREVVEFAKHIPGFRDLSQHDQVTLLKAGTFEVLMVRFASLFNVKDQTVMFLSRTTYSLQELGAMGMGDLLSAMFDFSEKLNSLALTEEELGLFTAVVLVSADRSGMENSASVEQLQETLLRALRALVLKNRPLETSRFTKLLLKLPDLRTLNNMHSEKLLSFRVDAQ
Numbers without * were called inactive; x = not tested or not shown.

SMILES | DAX1 inh-1 | DAX1 inh-2 | ssDAF-12 act | hcDAF-12 act | hgDAF-12 ag | NR1D1 modulator
C[C@@H]1CCN(C2CC2)S(=O)(=O)c2c(cccc2N2CC[C@H](N(C)C)C2)O1 | -1 | x | -1 | -1 | 0 | 1
CCCC[C@H](C(=O)N(C)c1cccc(OC)c1)[C@@H](O)c1ccc(Cl)cc1 | -1 | x | -1 | -3 | -3 | -12
CCCCc1nc2cc(C(=O)N3CCC(O)CC3)ccc2o1 | 2 | 1 | 1.0* | 6.2* | 11* | 3
Cc1ccc(C(=O)NNC(=S)Nc2cccc3ccccc23)s1 | 1 | 1 | 1.2* | 6.3* | 5 | -3
Cn1nc(NC(=O)C(F)(F)F)c2ncc(-c3ccc(Cl)cc3)nc21 | 0 | 4.2* | -1 | -1 | 6 | -3
O=c1oc2ccc3ccccc3c2cc1-c1nnc(-c2ccccc2)o1 | 1 | 1 | -1 | 1 | 5 | -27
S=C(Nc1ccccc1Cl)N1CCCC1 | 0 | 1 | -1 | -1 | 0 | 1
COC(=O)[C@]12C[C@H](CC(=O)NCCCN3CCCC3=O)C(=O)N(Cc3cccc4ccccc34)C1=C[C@H](C(C)(C)C)O[C@@H]2C | 0 | x | -1 | 0 | -1 | 3
Cc1cc(S(=O)(=O)Nc2c(C(=O)O)[nH]c3ccccc23)ccc1F | 0 | 0 | 1.1* | 2 | 1 | -4
O=C(NC1CCN(C(=O)N2CCOCC2)CC1)c1ccccc1 | -1 | 1 | -1 | -2 | 1 | 3
CCN(CC)c1ccc(NC(=O)C2=CC=CN3CCS(=O)(=O)N=C23)cc1 | 3 | 1 | 0 | -1 | 2 | 3
CC(C)c1ccc(NC(=O)CCNC(=O)N2CC(=O)Nc3ccccc32)cc1 | 3.9* | 0 | -1 | -1 | 0 | -2
CC(Sc1nnc(NC2CC2)s1)C(=O)Nc1ccc(S(N)(=O)=O)cc1 (stereo unspecified) | 0 | 1 | -1 | 0 | 2 | -9
COC(=O)[C@@H](NC(=O)N1CCC(C)CC1)C(C)C | 0 | 4.9* | -1 | -1 | 4 | -2
CCOc1ncccc1C(=O)NCc1ccccc1F | 0 | 0 | -2 | -1 | 0 | 5
O=C(Nc1nc2ncccn2c1-c1ccccc1)c1ccc(F)cc1 | -1 | x | -1 | -1 | -1 | 2
CCN(CC)CCN1C(=O)C(O)=C(C(C)=O)C1c1ccccc1[N+](=O)[O-] (stereo unspecified) | 0 | 1 | 1.4* | 6.3* | 1 | 5
O=c1/c(=C/c2ccccn2)sc2n1CN(c1ccccc1)CN=2 | 0 | 0 | -1 | -1 | 6 | 0
COc1ccc2c(c1)c1nnc(SCC(=O)NC3CC3)nc1n2C | 0 | 1 | 1.7* | 4 | 0 | -3
Cc1cc(=O)[nH]c(SCc2nc3ccccc3s2)n1 | 1 | 0 | 0 | 1 | 0 | 1
CCOc1ccc(CCNC(=O)c2cc3sccc3n2Cc2ccccc2)cc1OCC | x | x | -1 | -4 | -5 | 4
Cc1ccc(C(=O)Nc2ccc(F)cc2)o1 | 0 | 0 | -1 | 2 | 5 | 3
C=CCN=C1NC(c2ccccc2C(F)(F)F)C(C(=O)OC)=C(C)N1Cc1cccc(C(F)(F)F)c1 (stereo unspecified) | 0 | x | -2 | 0 | 0 | 6
CCn1c(O)c(C2=c3ccccc3=NC2=O)c2cc(Br)ccc21 | 0 | x | 1.0* | 5 | 3 | 5
Cc1nnc(NC(=O)Nc2cccc(Cl)c2)s1 | 1 | 0 | 0 | 1 | 11* | -3
SMILES | DAX1 inh-1 | DAX1 inh-2 | ssDAF-12 act | hcDAF-12 act | hgDAF-12 ag | NR1D1 modulator
C[C@@H]1ON(C)[C@H]2C[C@H]3c4cc(-c5ccc(F)cc5)ccc4CCN3C[C@@H]12 | -1 | x | 0.9* | -1 | 2 | 3
COC(=O)c1cc2c(c3c4cc(F)ccc4n(S(=O)(=O)c4ccc(C)cc4)c13)C(=O)N(Cc1ccc(N(C)C)cc1)C2 | -1 | x | 0 | 0 | 1 | 2
CCn1c(COc2ccc(Cl)cc2)nnc1SC1CCc2ccccc2C1=O (stereo unspecified) | 1 | 1 | 1.5* | 3 | -3 | -1
O=C(Nc1ccc2c(c1)OCO2)C1CCCCC1 | 4.0* | 0 | -1 | -1 | 3 | -4
CC(=O)Nc1ccc(-c2ccnc3c2CC(C(=O)NCCc2ccccc2)O3)cc1 (stereo unspecified) | 0 | x | -1 | -1 | -1 | -2
Cn1c(CNc2nc3ccccc3n2C)nc2ccccc21 | 2 | 0 | 0 | 3 | 11* | 0
COc1ccc(CN2C(=O)c3cccnc3C2=O)cc1S(=O)(=O)NC(C)C | 0 | 5.8* | 0 | 1 | 3 | -1
O=C(NCC1CCCO1)c1nn2c(C(F)(F)F)cc(-c3cccs3)nc2c1Cl (stereo unspecified) | 0 | -1 | 0.9* | 0 | -2 | -3
Cc1ccccc1S(=O)(=O)/N=C(/Nc1c(C)n(C)n(-c2ccccc2)c1=O)c1ccccc1 | -1 | 0 | -1 | -1 | 1 | -7
O=C(NC1CCCC1)c1cc(-c2ccc(Cl)cc2)on1 | 1 | 3 | 0 | 5 | 7 | 9
CCc1ccc(N2CN=c3s/c(=C\c4ccccc4)c(=O)n3C2)cc1 | 0 | 5.3* | -2 | -3 | 1 | -3
Cn1c(=O)c(Oc2ccc(Cl)cc2)c(O)c2ccccc21 | 1 | -1 | 1.1* | 1 | 0 | -3
COc1ccc(Nc2nc(-c3cc4cccc(OC)c4oc3=O)cs2)cc1 | 0 | 3 | -1 | -2 | 5 | -5
C[C@@H]1COc2cc(N3CCOCC3)ccc2S(=O)(=O)N1 | 0 | x | -1 | 0 | 0 | -2
Cn1nc(C(=O)Nc2ccc3c(c2)OCO3)c2ccccc2c1=O | 0 | 0 | 2.4* | -1 | 2 | -2
C/C(=N\NC(=O)c1ccco1)c1ccc(-c2ccccc2)cc1 | 1 | 2 | 0 | 2 | 13* | -1

High-throughput results from PubChem BioAssay.
